Compounds without any hit were thinned out: in the full panel of roughly 83,000, 20% have a hit.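 How to read the values: 0–100, growth inhibition (40 = 60% inhibited); 0, no net growth; -100 to 0, cell death (-40 = 40% of starting cells died; -100 = all dead).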 Activity calls are given as the source filed them. How the source made its calls: active means growth percent below 10; inactive means the rest.
Assays:
Assay in all cases: NCI-60 one-dose screen, 48 h (100 = growth as untreated, 0 = no growth, -100 = all killed)
[1] = tested on: SK-MEL-2 melanoma; conditions: 10 µM unless noted
[2] = tested on: EKVX NSCLC; conditions: 10 µM unless noted
[3] = tested on: SN12C renal; conditions: 10 µM unless noted
[4] = tested on: UO-31 renal; conditions: 10 µM unless noted
[5] = tested on: TK-10 renal; conditions: 10 µM unless noted
[6] = tested on: ACHN renal; conditions: 10 µM unless noted
[7] = tested on: CAKI-1 renal; conditions: 10 µM unless noted
[8] = tested on: HL-60(TB) leukemia; conditions: 10 µM unless noted
[9] = tested on: CCRF-CEM leukemia; conditions: 10 µM unless noted
[10] = tested on: MOLT-4 leukemia; conditions: 10 µM unless noted
[11] = tested on: SR leukemia; conditions: 10 µM unless noted
[12] = tested on: RPMI-8226 leukemia; conditions: 10 µM unless noted
[13] = tested on: OVCAR-8 ovarian; conditions: 10 µM unless noted
[14] = tested on: OVCAR-5 ovarian; conditions: 10 µM unless noted
[15] = tested on: OVCAR-4 ovarian; conditions: 10 µM unless noted
[16] = tested on: SK-OV-3 ovarian; conditions: 10 µM unless noted
[17] = tested on: IGROV1 ovarian; conditions: 10 µM unless noted
[18] = tested on: OVCAR-3 ovarian; conditions: 10 µM unless noted
[19] = tested on: HS 578T breast; conditions: 10 µM unless noted
[20] = tested on: A498 renal; conditions: 10 µM

Measured: growth

C[S+]1C=Cc2ccccc2C1c1ccc(Cl)cc1 (configuration not stated)
inactive: [1] 92.7% | [2] 90.6% | [3] 96% | [4] 75.6% | [5] 101% | [6] 99.3% | [7] 72.7% | [8] 91.3% | [9] 73.7% | [10] 85.7% | [11] 93.4% | [12] 40.8% | [13] 95.2% | [14] 118% | [15] 66.5% | [16] 116% | [18] 89.8% | [19] 77.7%
active: [17] -85.2%

CCOc1ccccc1C(=O)OCC(Cl)(Cl)Cl
inactive: [1] 116% | [2] 109% | [3] 102% | [4] 94.4% | [5] 99.6% | [6] 111% | [7] 98.7% | [20] 88.5% | [9] 104% | [10] 105% | [11] 93.9% | [12] 107% | [13] 102% | [14] 109% | [15] 111% | [16] 106% | [17] 106% | [18] 109% | [19] 97.9%

Fc1ccc(N2COOC3(OOC2)C2CC4CC(C2)CC3C4)cc1
inactive: [1] 88.8% | [2] 79.4% | [3] 101% | [5] 93% | [6] 59.7% | [7] 26% | [8] 74% | [9] 94.2% | [10] 92.8% | [12] 95.4% | [13] 86.7% | [14] 98.6% | [15] 101% | [16] 105% | [17] 16.5% | [18] 97%
active: [4] -74.9% | [11] -19.2%

Fc1ccc(C2=CCNCC2)cc1
inactive: [1] 109% | [2] 86.2% | [3] 73% | [4] 84.7% | [5] 86.5% | [6] 108% | [7] 79.5% | [20] 87.8% | [9] 118% | [10] 106% | [11] 114% | [12] 122% | [13] 100% | [14] 82.3% | [15] 111% | [16] 104% | [18] 102% | [19] 114%

O=C([O][Hg][CH2]C1COCC([CH2][Hg][O]C(=O)c2ccccc2)O1)c1ccccc1 (configuration not stated)
inactive: [1] 105% | [2] 103% | [3] 56.8% | [5] 38.1% | [6] 70.6% | [7] 57.2% | [20] 114% | [11] 46.8% | [12] 71.8% | [13] 94% | [14] 134% | [15] 90.1% | [16] 118% | [19] 89.1%
active: [4] -12.1% | [9] -10.3% | [10] -2.46% | [18] -94%

CCOC(=O)N[C@H]1CCc2c(Br)c(OC)c(OC)c(OC)c2-c2ccc(SC)c(=O)cc21
active: [7] 3.95% | [8] -39.9% | [9] 1.82% | [10] 5.92% | [11] -5.77% | [12] -6.15% | [15] 5.73% | [18] -29.4% | [19] -1.62%
inactive: [1] 43.5% | [2] 45.4% | [3] 24.3% | [4] 27.3% | [5] 42.1% | [6] 24.4% | [13] 20.2% | [14] 32.5% | [16] 52.1% | [17] 12.1%

CC12CCC3C(CCC4=CC(=O)CCC43CF)C1CCC2=O (configuration not stated)
inactive: [1] 97.2% | [2] 94.8% | [3] 113% | [4] 87.8% | [5] 115% | [6] 120% | [7] 111% | [20] 111% | [9] 88.2% | [10] 106% | [11] 119% | [13] 94.3% | [14] 118% | [15] 98.8% | [16] 120% | [17] 62.4% | [18] 119% | [19] 128%

C[C@]12CC[C@H]3[C@@H](CC[C@]4(O)C[C@@H](O[C@@H]5O[C@H](CO)[C@@H](O[C@@H]6OC[C@@H](O)[C@H](O)[C@H]6O)[C@H](O)[C@H]5O)CC[C@]34C=O)[C@@]1(O)CC[C@@H]2C1=CC(=O)OC1
active: [1] -32.6% | [2] -59.9% | [3] -32.1% | [4] 6.18% | [5] -6.98% | [6] -34.3% | [7] -5.08% | [20] -9.04% | [9] -14.5% | [10] -36.3% | [11] -31.7% | [13] 2.06% | [15] 2.78% | [16] -3.1% | [18] -34.5% | [19] 8.83%
inactive: [12] 10% | [14] 31.1% | [17] 18.6%

C[N+]12CN3CN(CN(C3)C1)C2
inactive: [1] 96.2% | [2] 96.4% | [3] 112% | [4] 95.5% | [5] 128% | [6] 108% | [7] 83.6% | [20] 109% | [10] 123% | [11] 138% | [12] 88% | [13] 100% | [14] 82.7% | [15] 105% | [16] 118% | [17] 91.2% | [18] 115%

CN(C)CC(C(=O)Cc1ccccc1)c1ccccc1 (configuration not stated)
inactive: [1] 82.2% | [2] 110% | [3] 93.6% | [6] 102% | [7] 82.1% | [20] 90.5% | [9] 67.1% | [10] 78% | [13] 34% | [14] 133% | [15] 91.7% | [16] 124% | [17] 84.8%
active: [4] -74% | [5] -38.1% | [12] -4.6% | [18] 6.54%

COc1cc2ncnc(Nc3ccc(F)c(Cl)c3)c2cc1OCC(=O)N1CCN(C)CC1
inactive: [1] 94.4% | [2] 61.8% | [3] 76.9% | [4] 55.9% | [5] 23.4% | [6] 37.8% | [7] 44.1% | [20] 69.9% | [9] 87% | [10] 81.2% | [11] 74.5% | [12] 90.5% | [13] 90% | [14] 78.4% | [15] 79.5% | [16] 13.7% | [17] 48.2% | [18] 78.2% | [19] 93.4%

O=C(N/N=C\c1ccc(N(CCCl)CCCl)cc1)c1cccc([N+](=O)[O-])c1
inactive: [1] 101% | [2] 88.6% | [3] 88.9% | [4] 90.6% | [5] 99.2% | [6] 94.4% | [7] 89.3% | [20] 118% | [9] 82.5% | [10] 89.7% | [11] 103% | [12] 95.6% | [13] 63.4% | [14] 109% | [15] 87% | [16] 82.7% | [17] 76.8% | [18] 83.2% | [19] 64.2%

O=C(Nc1ccc(O)cc1)C(Cl)(Cl)Cl
inactive: [1] 99.4% | [2] 98.6% | [3] 95.4% | [4] 93.4% | [5] 106% | [6] 104% | [7] 89.9% | [8] 98.5% | [9] 106% | [10] 104% | [11] 96.6% | [12] 112% | [13] 97.1% | [14] 102% | [15] 105% | [16] 98.2% | [17] 100% | [18] 124% | [19] 112%

COc1cccc(/C=C/[N+](=O)[O-])c1
inactive: [1] 97.4% | [2] 89.2% | [3] 99.5% | [4] 45.8% | [5] 90.9% | [6] 74.7% | [7] 96.8% | [20] 43.8% | [9] 51.2% | [10] 50.4% | [13] 79.6% | [14] 92.8% | [15] 104% | [16] 94.4% | [17] 55.8% | [18] 75.2% | [19] 95%
active: [11] -21.6% | [12] -21.2%

CN1CC(CNC(=O)OCc2ccccc2)CC2c3cccc4c3c(cn4C)CC21 (configuration not stated)
inactive: [1] 47.2% | [2] 71.8% | [3] 45% | [4] 32.5% | [5] 53.9% | [6] 39.7% | [7] 52.9% | [20] 57.6% | [9] 45.7% | [13] 62.4% | [14] 64.6% | [16] 69% | [17] 52.6% | [18] 61.9% | [19] 49.4%

CN[C@]1(c2ccccc2Cl)CCCC[C@H]1NCCCN1CCN(C)CC1
inactive: [1] 103% | [2] 92% | [3] 97.4% | [4] 76.3% | [5] 96.4% | [6] 108% | [7] 87.3% | [8] 93.9% | [9] 99.6% | [10] 98.8% | [11] 111% | [12] 97.3% | [13] 97.2% | [14] 104% | [15] 101% | [16] 105% | [17] 103% | [18] 102% | [19] 94.1%

Source: PubChem BioAssay (NCI)
